Compounds with a hit are over-represented: about 2.5% of the library has one in this group of screens.
EWS-Fli inh: EWS/Fli-driven NR0B1 reporter inhibitors, primary screen, A673 cells, NR0B1 luciferase, luminescence, MLPCN library; viability-normalised; inhibition, % at 12.6 µM; actives 0.67% (n = 350,000);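 active = mean inhibition of at least 50% after viability correction, with every replicate also passing that limit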;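 note: firefly luciferase signal divided by Alamar Blue viability fluorescence both relative to DMSO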
PAX8 reporter: inhibitors of PAX8-driven TPO luciferase reporter, primary screen, RMG-I cells, single concentration | AID 652154, 2013 | SteadyGlo, 24 h | inhibition, % at 12.6 µM | actives 1.2% (n = 360,000);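 active = mean replicate inhibition at least 60% with every replicate also reaching 60%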;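 note: luciferase light reporting Pax8 driven TPO promoter activity; plate controls were median of neutral control wells for no effect and mitoxantrone controls for full effect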
FXN GAA850 act: FXN promoter activators, primary screen, cell-based, luciferase luminescence, HEK293 lucGAA850 | HEK293 lucGAA850 FXN promoter luciferase reporter, 24 h; percent of 10 µM SAHA response | activation, % at 6 µM | actives 0.56% (n = 360,000);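 active = activation above the average of all compounds screened plus 3 SD, cutoff fixed separately per campaign, cut at about 7.5% in these data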;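 note: 0% = DMSO wells and 100% = 10 µM SAHA wells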
CFTR F508del cor: F508del CFTR correction, initial screen, CFBE line, single point; CFBE cells, YFP halide quenching; stimulated with forskolin plus potentiator P3; % fluorescence drop versus neutral controls; actives 0.36% (n = 350,000); activity (quench increase), % at 7.58 µM;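 active = mean added fluorescence quench of at least 8% versus neutral control, with both replicates also reaching 8%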;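 note: cells transiently co-express mutant CFTR-F508del with the halide-sensitive YFP; corrector assay measuring rescue of mutant channel to the surface after 24 h compound exposure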
Env fusion inh: inhibitors of HIV-1 Env-driven cell-cell fusion, primary screen, HeLa-JRFL effector, CEM21 target cells, luciferase; AID 651610, 2012; inhibition, % at 12.3 µM; actives 1.1% (n = 360,000);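 active = mean replicate inhibition score of at least 50 and every replicate individually at or above 50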;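 note: 0% = plate neutral controls and 100% = maraviroc near 300 nM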
DNA binding: DNA binders by acridine orange displacement, dose response, counter-screen for EWS/Fli inhibitor project, biochemical, fluorescence polarization, cherry-pick | AID 720586, 2013 | salmon sperm DNA acridine orange fluorescence polarization | shares compounds with EWS-Fli inh | AC35, µM (top dose mostly 68 µM), for the others: at the highest dose activity change, negative = DNA binding | actives 2% (n = 640);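 active = fitted curve reaches a 35% signal fall AC35 below twice the sample's top valid tested dose, actives reach about 48 µM in these data; inactive = the rest, including activity in the rising direction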;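 note: lower polarization ratio signals compound binding to DNA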
* = called active by the depositor; ! = not confirmed by another sample; [ ] = another dose, or the depositor's remark.

What do the screens show for `CNC(=O)COC(=O)c1ccccc1C(=O)c1ccc(Cl)c([N+](=O)[O-])c1`?
EWS-Fli inh: 3; PAX8 reporter: 31; FXN GAA850 act: 3; CFTR F508del cor: -1; Env fusion inh: 22

Results for COc1ccc(/C=C2\SC(=S)N(CCCC(=O)NNC(=O)c3ccccc3O)C2=O)cc1 ?
EWS-Fli inh: 77*; PAX8 reporter: 66*; FXN GAA850 act: -12; CFTR F508del cor: 2; Env fusion inh: 59*; DNA binding: 3%

What do the screens show for `COC(=O)C[C@@H]1CC[C@@H]2[C@@H](COc3ccc(NC(=O)Nc4cccc(F)c4)cc3C(=O)N2C)O1`?
EWS-Fli inh: 69*; PAX8 reporter: 1; CFTR F508del cor: -1; DNA binding: -10%

What do the screens show for `Cc1ccc(CN(C)C(=O)c2ccccc2Sc2ccccc2C#N)cc1`?
EWS-Fli inh: -10; PAX8 reporter: 9; FXN GAA850 act: 1; CFTR F508del cor: -3; Env fusion inh: 26

How did CN1c2ccc(-c3ccc(C#N)cc3)cc2[C@H]2[C@H](CCN2S(=O)(=O)c2cccc(F)c2)[C@H]1CO do in these assays?
EWS-Fli inh: 60*; PAX8 reporter: inconclusive; CFTR F508del cor: 15*; DNA binding: -12%

What do the screens show for `C[C@@H]1CN([C@H](C)CO)C(=O)c2cc(NS(=O)(=O)c3ccc(Cl)cc3)ccc2O[C@@H](C)CCCCO[C@@H]1CN(C)S(=O)(=O)c1ccc(Cl)cc1`?
EWS-Fli inh: -14; PAX8 reporter: 43; CFTR F508del cor: -1; Env fusion inh: -15[16.7 µM]

Results for CCc1cnc(N2[C@@H](C#N)[C@@H](c3ccc(-c4cccc(F)c4)cc3)[C@@H]2CO)s1 ?
EWS-Fli inh: 4; PAX8 reporter: 1; CFTR F508del cor: 2

How did O=S(=O)(Cc1ccccc1)N1CCCCN2[C@H](CO)[C@@H](c3ccc(C#Cc4ccccc4)cc3)[C@@H]2C1 do in these assays?
EWS-Fli inh: -1; PAX8 reporter: 7; CFTR F508del cor: 2

Results for CCOC(=O)Cc1csc(NC(=S)NC(=O)c2ccc(C)cc2)n1 ?
EWS-Fli inh: 82*; PAX8 reporter: 44; FXN GAA850 act: -7; CFTR F508del cor: 2; Env fusion inh: inconclusive; DNA binding: 0%

Results for O=C(CN1C(=O)c2ccccc2S1(=O)=O)c1ccc(OC(F)F)cc1 ?
FXN GAA850 act: -10

What do the screens show for `COc1ccc([Si](C)(C)[C@H]2[C@H](CCO)O[C@@]3(C(=O)N(c4ccccc4)c4ccccc43)[C@@H]2C)cc1`?
EWS-Fli inh: 58*; PAX8 reporter: 103*; CFTR F508del cor: 1; Env fusion inh: 19[16.7 µM]; DNA binding: 2%

What do the screens show for `O=C(/C=C/Nc1ccccc1O)c1ccco1`?
EWS-Fli inh: -22; PAX8 reporter: -56; FXN GAA850 act: 4; CFTR F508del cor: -2; Env fusion inh: -25

How did CN(C)C(=O)c1cccc(-c2ccc([C@@H]3[C@H]4CN(C(=O)C5CCCCC5)CC(=O)N4[C@H]3CO)cc2)c1 do in these assays?
EWS-Fli inh: -3; PAX8 reporter: 6; CFTR F508del cor: 3

What do the screens show for `c1ccc(COc2ccc(OCCN3CCCC3)cc2)cc1`?
FXN GAA850 act: 5

Results for Cc1cc(C(=O)Nc2cccc3c2O[C@H](CN(C)S(C)(=O)=O)[C@@H](C)CN([C@H](C)CO)C3=O)n(C)n1 ?
EWS-Fli inh: 0; CFTR F508del cor: -2; Env fusion inh: 0[16.7 µM]

What do the screens show for `CN(Cc1cnc2nc(N)nc(N)c2n1)c1ccc(C(=O)N[C@@H](CCC(=O)O)C(=O)O)cc1`?
EWS-Fli inh: 64*; PAX8 reporter: 48; FXN GAA850 act: -8; CFTR F508del cor: -1; Env fusion inh: 62*!; DNA binding: -3%

How did CCc1ccc(/C=C2\SC(=S)N(CCCC(=O)N3CCN(C)CC3)C2=O)cc1 do in these assays?
EWS-Fli inh: 69*; PAX8 reporter: 46; FXN GAA850 act: -5; CFTR F508del cor: -2; Env fusion inh: 27; DNA binding: -24%

Results for COC(=O)C[C@@H]1CC[C@@H]2[C@@H](COc3ccc(NC(=O)Nc4ccc(C#N)cc4)cc3C(=O)N2C)O1 ?
EWS-Fli inh: 78*; PAX8 reporter: -5; CFTR F508del cor: 0; Env fusion inh: 29[16.7 µM]; DNA binding: 12%

Results for O=C(Nc1ccc(F)cc1)N1CCCCN2[C@@H](CO)[C@H](c3ccc(C4=CCCCC4)cc3)[C@@H]2C1 ?
EWS-Fli inh: 52*; PAX8 reporter: 54; CFTR F508del cor: -1; DNA binding: 0%

Results for CC(C)CC#Cc1ccc2c(c1)O[C@@H](CN(C)C(=O)c1cccnc1)[C@@H](C)CN([C@H](C)CO)S2(=O)=O ?
EWS-Fli inh: 7; CFTR F508del cor: 3; Env fusion inh: 1[16.7 µM]

What do the screens show for `Cc1noc(C)c1NC(=O)N[C@@H]1C=C[C@@H](CC(=O)N2CCCCC2)O[C@H]1CO`?
EWS-Fli inh: 2; PAX8 reporter: -9; CFTR F508del cor: 1; Env fusion inh: 2[16.7 µM]

What do the screens show for `N#C/C(=C\c1ccc(-c2ccc(F)cc2)o1)C(=O)Nc1nc(-c2cccs2)cs1`?
EWS-Fli inh: -10; PAX8 reporter: -4; FXN GAA850 act: 2; Env fusion inh: -16

What do the screens show for `O=C(c1cccc(S(=O)(=O)NCc2ccccc2)c1)N1CCN(c2ccc(F)cc2)CC1`?
EWS-Fli inh: 13; PAX8 reporter: 16; FXN GAA850 act: -1; CFTR F508del cor: -2; Env fusion inh: 3

What do the screens show for `CCCCCCCCCn1c2c(c(=N)c3c1CCC3)CCCC2`?
FXN GAA850 act: -9

Results for N#C[C@@H]1[C@H](c2ccc(C#Cc3ccccc3F)cc2)[C@@H](CO)N1C(=O)c1cccnc1 ?
EWS-Fli inh: 74*; PAX8 reporter: 47; CFTR F508del cor: 6; DNA binding: 7%

How did CC(=O)Oc1ccc(-c2ccc(C(=O)Nc3cccc(S(=O)(=O)N4CCOCC4)c3)cc2)cc1 do in these assays?
EWS-Fli inh: 59*; PAX8 reporter: 41; FXN GAA850 act: 0; CFTR F508del cor: -5; Env fusion inh: 10; DNA binding: -7%
